The record followed here is PubChem BioAssay (NCATS).

In assay [1] the target is Glutathione peroxidase 1 (Homo sapiens) (UniProt P07203). The assay is described as follows: Primary qHTS Assay for Inhibitors of Recombinant Selenoprotein Glutathione Peroxidase 1 (GPX1) (AID 1845191). For activity, negative = inhibition: % is set by controls: 0 for no effect and ±100 for the full control effect. Note: nearly all actives have a fitted effect of over 65% in size. A digest of the protocol: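 GPX1 10 nM, GR 100 nM, GSH 1 mM, NADPH 0.5 mM, CHP 0.5 mM (final). 30-min cpd preincubation, RT. Ex340/Em450 read t=0, t=15 min.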
On the technique in general: In qHTS, concentration-response curves come from the screen itself.

For assay [2], the target named is Phospholipid hydroperoxide glutathione peroxidase GPX4 (Homo sapiens) (UniProt P36969). The assay is described as follows: Primary qHTS Assay for Inhibitors of Recombinant Selenoprotein Glutathione Peroxidase 4 (GPX4) (AID 1845192). Note: nearly all actives have a fitted effect of over 65% in size. A digest of the protocol: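 qHTS, GR-coupled: GPX4 200 nM + cpd 30 min RT → GSH 1 mM, NADPH 0.5 mM, GR 100 nM → CHP 0.5 mM start; fluor 340/450 at t0 and t15 min; no-enzyme wells as control.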

Assay [3] can be described thus: qHTS profiling for inhibitors of Plasmodium falciparum proliferation (AID 504749).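 For activity, negative = inhibition: 0% = DMSO vehicle and full inhibition = artemisinin control.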 Note: nearly all actives have a fitted effect of over 60% in size. Note: potency is the fitted concentration of half-maximal effect. The conditions noted are these: P. falciparum in erythrocytes, SYBR Green DNA, 72 h. A digest of the protocol:
(§1)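 Fluorescence of SYBR Green-bound parasite DNA, read at 485/535 nm, served as the growth measure. Infected erythrocytes were cultured with compound 72 h; artemisinin (0.29 uM) and DMSO wells defined the normalization range.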

Assay [4] has as its system 3D7. The assay is described as above. Particulars: P. falciparum in erythrocytes, SYBR Green DNA, 72 h; series mostly up to 28.7 µM. The method, boiled down: as §1
In assay [5] the test system is 7G8. Described as above. The conditions noted are these: P. falciparum in erythrocytes, SYBR Green DNA, 72 h; series mostly up to 28.7 µM. The method, boiled down: as §1
Assay [6] concerns AA1029. The description is as above. The conditions noted are these: P. falciparum in erythrocytes, SYBR Green DNA, 72 h; series mostly up to 28.7 µM. The method, boiled down:
as §1

Assay [7] relates to AS120. The description is as above. The conditions noted are these: P. falciparum in erythrocytes, SYBR Green DNA, 72 h; series mostly up to 28.7 µM. The method, boiled down:
as §1

Assay [8] deals with ATS189. The description is as above. The conditions noted are these: P. falciparum in erythrocytes, SYBR Green DNA, 72 h; series mostly up to 28.7 µM. The method, boiled down:
as §1

The mark [9] stands for this setting: at 28.7 µM (top of the series), parasite line A.
Where [10] appears, read: at 28.7 µM (top of the series), parasite line B.

Records with an inconclusive call do not appear. Values without a mark were called inactive. Activity calls are given as the source filed them. Calls come from the whole dose curve; as a rule, active = well fitted inhibition curve with a large enough effect; inconclusive = small, poorly fitted or top-dose-only effect; inactive = flat fitted curve, though single readings scatter.

Chain of Glutathione peroxidase 1 (Homo sapiens) (P07203 whole entry, looked up): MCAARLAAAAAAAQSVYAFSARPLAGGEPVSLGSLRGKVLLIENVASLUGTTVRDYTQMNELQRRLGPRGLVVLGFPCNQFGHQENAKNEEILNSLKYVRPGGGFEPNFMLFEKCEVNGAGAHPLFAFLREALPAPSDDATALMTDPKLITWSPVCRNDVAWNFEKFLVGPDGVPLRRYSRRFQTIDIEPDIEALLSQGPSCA
Chain of Phospholipid hydroperoxide glutathione peroxidase GPX4 (Homo sapiens) (P36969 whole entry, looked up): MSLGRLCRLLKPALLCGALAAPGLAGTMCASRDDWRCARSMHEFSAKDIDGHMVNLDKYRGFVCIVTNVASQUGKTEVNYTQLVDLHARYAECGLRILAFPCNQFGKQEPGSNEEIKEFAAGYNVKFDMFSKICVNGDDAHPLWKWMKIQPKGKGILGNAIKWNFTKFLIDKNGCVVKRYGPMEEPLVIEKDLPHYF

As for `CCOc1ccc(C(=O)OCCN(CC)CC)cc1`, the Potency result in assay [1], in assay [2], in assay [4], in assay [5], in assay [6] and in assay [7] was “inactive” each time. Also, in assay [8], the Potency entry was “inactive”. Also, the activity, negative = inhibition is 11.5% in assay [3] (setting [9]) and 3.64% in assay [3] (setting [10]).

For the molecule `CC(=O)OCC(COC(C)=O)OC(C)=O`, the Potency entry in assay [1], in assay [2], in assay [4], in assay [5], in assay [6] and in assay [7] was “inactive” in each case. Also, in assay [8], the Potency result is “inactive”. For the same molecule, the figures for the activity, negative = inhibition in assay [3] (setting [9]) and in assay [3] (setting [10]) were 4.58% and 8.38%, respectively.

For the molecule `O=C(O)CNC(=O)c1ccccc1I`, the Potency entry in assay [1], in assay [2], in assay [4], in assay [5], in assay [6] and in assay [7] was “inactive” in each case. Moreover, the Potency result in assay [8] was “inactive”. Further, the results for the activity, negative = inhibition in assay [3] (setting [9]) and in assay [3] (setting [10]) were 6.37% and 11.3%, respectively.

`CCCCCCCCCCOc1cc2c(=O)c(C(=O)OCC)c[nH]c2cc1OCC`: the Potency is 0.9 nM (active) in assay [3] (parasite line A) and 2.2 nM (active) in assay [3] (parasite line B).

For the molecule `NS(=O)(=O)c1ccc(C(=O)O)cc1`, the activity, negative = inhibition was 18.9% in assay [3] (setting [9]) and 11.1% in assay [3] (setting [10]). The Potency result in assay [4], in assay [5], in assay [6], in assay [7] and in assay [8] was “inactive” each time.

For `O=C(O)c1cc(=O)c2ccccc2o1`, the activity, negative = inhibition in assay [3] (setting [9]) is -22.1%; in assay [3] (setting [10]), 5.99%. In addition, the Potency entry in assay [4], in assay [5], in assay [6], in assay [7] and in assay [8] was “inactive” in each case.

With `CC(C)CCOC(=O)c1ccc(N(C)C)cc1`, the activity, negative = inhibition in assay [3] (setting [9]) was 18.9%; in assay [3] (setting [10]) it was 14.8%. Also, the Potency entry in assay [4], in assay [5], in assay [6], in assay [7] and in assay [8] was “inactive” in each case.

For `CCOC(=O)c1cccnc1`, the activity, negative = inhibition was 7.9% in assay [3] (setting [9]) and 13.9% in assay [3] (setting [10]). For the same molecule, the Potency result in assay [4], in assay [5], in assay [6], in assay [7] and in assay [8] was “inactive” throughout.

For `NNc1nnc(NN)c2ccccc12`, the values for the activity, negative = inhibition in assay [3] (setting [9]) and in assay [3] (setting [10]) were 11.4% and 18.1%, respectively. The Potency result in assay [4], in assay [5], in assay [6], in assay [7] and in assay [8] was “inactive” each time.

For the molecule `Cc1c(Cn2ccnc2)c2ccccc2n1CCC(=O)O`, the activity, negative = inhibition in assay [3] (setting [9]) was 14.7%; in assay [3] (setting [10]), 0.623%. Further, the Potency entry in assay [4], in assay [5], in assay [6], in assay [7] and in assay [8] was “inactive” each time.

Regarding `Cn1c(=O)c2c(ncn2CCO)n(C)c1=O`, the figures for the activity, negative = inhibition in assay [3] (setting [9]) and in assay [3] (setting [10]) were 2.6% and -3.88%, respectively. Further, the Potency entry in assay [4], in assay [5], in assay [6], in assay [7] and in assay [8] was “inactive” each time.

As to `COC(=O)c1ccccc1C(=O)c1ccc(OCCN2CCCCC2)cc1`, the activity, negative = inhibition was 9.58% in assay [3] (setting [9]) and 5.94% in assay [3] (setting [10]). Also, the Potency entry in assay [4], in assay [5], in assay [6], in assay [7] and in assay [8] was “inactive” throughout.

Take `CCN(CC)CCc1nc(-c2ccccc2)no1`: the activity, negative = inhibition in assay [3] (at 12.8 µM (top of the series), parasite line A) is -7.93%; in assay [3] (at 12.8 µM (top of the series), parasite line B) it was -5.26%. Also, the Potency entry in assay [4], in assay [5], in assay [6], in assay [7] and in assay [8] was “inactive” each time.

Turning to `CNCc1ccccc1`, the results for the activity, negative = inhibition in assay [3] (setting [9]) and in assay [3] (setting [10]) were 11.1% and 15.3%, respectively. For the same molecule, the Potency result in assay [4], in assay [5], in assay [6], in assay [7] and in assay [8] was “inactive” throughout.
